Experimental data as given in PubChem BioAssay AID1159580 (chemical genetic matrix, 2015).
Hit rate of the full screen: of about 5,500 compounds, about 2,000 (36%) were called active. Not shown: some 18% with an inconclusive outcome. Rule as the data show it: active = normalized growth mostly below about 0.91 (no sharp cut-off); inconclusive = no clear call, values can overlap the other calls; inactive = mostly above about 0.92. The list shows a part of the results.

Assay: chemical genetic growth profiling, strain panel (AID 1159580);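 also: tested at 20 µM; growth read once vehicle control cultures reached saturation at 30 °C; 1 = growth at the plate median or of vehicle wells; lower values mean less growth of the strain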
Settings: growth OD

Measured: normalized growth

O=C1O[C@@H](CO)[C@H](O)[C@@H](O)[C@@H]1O
inactive: S. cerevisiae deletion strains, locus YJR066W, strain TOR1, hits give low values 0.965 | S. cerevisiae deletion strains, locus YKL009W, strain mrt4, hits give low values 1.02 | S. cerevisiae deletion strains, locus YKL068W, hits give low values 0.999 | S. cerevisiae deletion strains, locus YKL085W, strain MDH1 (second series), hits give low values 0.998 | S. cerevisiae deletion strains, locus YKL085W, strain MDH1, hits give low values 0.998 | S. cerevisiae deletion strains, locus YKL160W, strain elf1, hits give low values 1.02 | S. cerevisiae deletion strains, locus YKL190W, strain CNB1, hits give low values 0.999 | S. cerevisiae deletion strains, locus YKR001C, strain vps1, hits give low values 0.985 | S. cerevisiae deletion strains, locus YKR026C, strain gcn3, hits give low values 1.01 | S. cerevisiae deletion strains, locus YKR091W, strain srl3, hits give low values 1.01 | S. cerevisiae deletion strains, locus YLL001W, strain dnm1, hits give low values 1.01 | S. cerevisiae deletion strains, locus YLL026W, hits give low values 1.02 | S. cerevisiae deletion strains, locus YLL041C, strain sdh2, hits give low values 1.02 | S. cerevisiae deletion strains, locus YLR027C, strain aat2, hits give low values 1.02 | S. cerevisiae deletion strains, locus YLR039C, strain RIC1, hits give low values 1.03 | S. cerevisiae deletion strains, locus YLR058C, strain SHM2, hits give low values 1.01 | S. cerevisiae deletion strains, locus YLR102C, strain apc9, hits give low values 1.01 | S. cerevisiae deletion strains, locus YLR113W, strain HOG1, hits give low values 0.963 | S. cerevisiae deletion strains, locus YLR221C, strain rsa3, hits give low values 1.01 | S. cerevisiae deletion strains, locus YLR258W, strain gsy2, hits give low values 1.04 | S. cerevisiae deletion strains, locus YLR262C, strain YPT6 (second series), hits give low values 1 | S. cerevisiae deletion strains, locus YLR262C, strain YPT6, hits give low values 1.08 | S. cerevisiae deletion strains, locus YLR268W, strain sec22, hits give low values 1.01 | S. cerevisiae deletion strains, locus YLR320W, strain mms22, hits give low values 1.02 | S. cerevisiae deletion strains, locus YLR330W, strain CHS5, hits give low values 1.01 | S. cerevisiae deletion strains, locus YLR342W, strain FKS1 (second series), hits give low values 1.04 | S. cerevisiae deletion strains, locus YLR342W, strain FKS1, hits give low values 1.03 | S. cerevisiae deletion strains, locus YLR357W, strain rsc2, hits give low values 1.01 | S. cerevisiae deletion strains, locus YLR370C, strain arc18, hits give low values 1.03 | S. cerevisiae deletion strains, locus YLR371W, strain rom2, hits give low values 1.01 | S. cerevisiae deletion strains, locus YLR384C, strain iki3, hits give low values 1.01 | S. cerevisiae deletion strains, locus YLR418C, strain cdc73, hits give low values 1.04 | S. cerevisiae deletion strains, locus YML016C, strain PPZ1, hits give low values 1.01 | S. cerevisiae deletion strains, locus YML032C, strain rad52, hits give low values 0.991 | S. cerevisiae deletion strains, locus YML120C, strain ndi1, hits give low values 1.01 | S. cerevisiae deletion strains, locus YML124C, strain tub3, hits give low values 1 | S. cerevisiae deletion strains, locus YMR058W, strain fet3, hits give low values 1.03 | S. cerevisiae deletion strains, locus YMR078C, strain ctf18, hits give low values 1 | S. cerevisiae deletion strains, locus YMR125W, strain sto1, hits give low values 1.02 | S. cerevisiae deletion strains, locus YMR129W, hits give low values 1.02 | S. cerevisiae deletion strains, locus YMR205C, strain PFK2, hits give low values 1.04 | S. cerevisiae deletion strains, locus YMR223W, strain ubp8, hits give low values 1.04 | S. cerevisiae deletion strains, locus YMR231W, strain pep5, hits give low values 1.02 | S. cerevisiae deletion strains, locus YMR307W, strain GAS1, hits give low values 1.05 | S. cerevisiae deletion strains, locus YNL067W, strain RPL9B, hits give low values 0.994 | S. cerevisiae deletion strains, locus YNL071W, strain lat1, hits give low values 1.02 | S. cerevisiae deletion strains, locus YNL128W, strain TEP1, hits give low values 1.02 | S. cerevisiae deletion strains, locus YNL183C, strain NPR1, hits give low values 0.944 | S. cerevisiae deletion strains, locus YNL209W, strain ssb2, hits give low values 1.03 | S. cerevisiae deletion strains, locus YNL233W, strain BNI4, hits give low values 1 | S. cerevisiae deletion strains, locus YNL248C, strain rpa49, hits give low values 1.06 | S. cerevisiae deletion strains, locus YNL250W, strain rad50, hits give low values 1.05 | S. cerevisiae deletion strains, locus YNL271C, strain bni1, hits give low values 0.993 | S. cerevisiae deletion strains, locus YNL298W, strain CLA4, hits give low values 1.01 | S. cerevisiae deletion strains, locus YNL307C, strain MCK1, hits give low values 1 | S. cerevisiae deletion strains, locus YNL322C, strain KRE1 (second series), hits give low values 1 | S. cerevisiae deletion strains, locus YNR049C, strain mso1, hits give low values 1.02 | S. cerevisiae deletion strains, locus YNR052C, strain pop2, hits give low values 1.01 | S. cerevisiae deletion strains, locus YOL006C, strain TOP1, hits give low values 0.992 | S. cerevisiae deletion strains, locus YOL012C, strain htz1 0.898 | S. cerevisiae deletion strains, locus YOL147C, strain pex11, hits give low values 1 | S. cerevisiae deletion strains, locus YOR001W, strain rrp6, hits give low values 1.01 | S. cerevisiae deletion strains, locus YOR061W, strain CKA2, hits give low values 1 | S. cerevisiae deletion strains, locus YOR069W, strain VPS5, hits give low values 1.01 | S. cerevisiae deletion strains, locus YOR070C, strain gyp1, hits give low values 1.03 | S. cerevisiae deletion strains, locus YOR080W, strain dia2, hits give low values 1.01 | S. cerevisiae deletion strains, locus YOR083W, strain WHI5, hits give low values 0.994 | S. cerevisiae deletion strains, locus YOR106W, strain vam3, hits give low values 1.01 | S. cerevisiae deletion strains, locus YOR136W, strain idh2, hits give low values 0.99 | S. cerevisiae deletion strains, locus YOR144C, strain elg1, hits give low values 1.01 | S. cerevisiae deletion strains, locus YOR184W, strain ser1, hits give low values 1 | S. cerevisiae deletion strains, locus YOR231W, strain MKK1, hits give low values 0.968 | S. cerevisiae deletion strains, locus YOR265W, strain rbl2, hits give low values 1.02 | S. cerevisiae deletion strains, locus YOR270C, strain vph1, hits give low values 1.06 | S. cerevisiae deletion strains, locus YOR290C, strain snf2, hits give low values 1.04 | S. cerevisiae deletion strains, locus YOR316C, strain cot1, hits give low values 1.01 | S. cerevisiae deletion strains, locus YPL051W, strain arl3, hits give low values 1 | S. cerevisiae deletion strains, locus YPL055C, strain LGE1, hits give low values 0.958 | S. cerevisiae deletion strains, locus YPL078C, strain atp4, hits give low values 1.03 | S. cerevisiae deletion strains, locus YPL106C, strain sse1, hits give low values 1.04 | S. cerevisiae deletion strains, locus YPL240C, strain hsp82, hits give low values 1.01 | S. cerevisiae deletion strains, locus YPL241C, strain CIN2, hits give low values 1 | S. cerevisiae deletion strains, locus YPL256C, strain CLN2, hits give low values 0.953 | S. cerevisiae deletion strains, locus YPR119W, strain clb2, hits give low values 1 | S. cerevisiae deletion strains, locus YPR141C, strain kar3, hits give low values 0.989 | S. cerevisiae deletion strains, locus YPR163C, strain tif3, hits give low values 1 | S. cerevisiae deletion strains, locus YPR167C, strain met16, hits give low values 1.01 | S. cerevisiae deletion strains, strain wtn01, hits give low values 0.997 | S. cerevisiae strains, strain wild type, hits give low values 1
